This passage reports growth results from PubChem BioAssay (NCI).

The panel holds about 83,000 compounds, 20% with a hit somewhere; the sample as a whole holds those more often.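 For each line, cells grew in 96-well plates with the test compound present at a single concentration for 48 hours.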 Unmarked numbers belong to inactive results. Active and inactive are the calls of the source. The calls were made as follows: active = growth percent below 10; inactive = the rest.

Test systems include DU-145 prostate; K-562 leukemia; MALME-3M melanoma; MDA-MB-231 breast; RXF 393 renal; SF-268 CNS; SF-295 CNS; SF-539 CNS; UACC-257 melanoma; M14 melanoma; HCT-15 colon; HT29 colon; SNB-75 CNS; SNB-19 CNS; U251 CNS; PC-3 prostate; SK-MEL-5 melanoma; UACC-62 melanoma; LOX IMVI melanoma; SK-MEL-28 melanoma.
Assay in all cases: NCI-60 one-dose screen, 48 h (100 = growth as untreated, 0 = no growth, -100 = all killed)
Holding throughout (settings): 10 µM unless noted

Consider `COc1ccc(/C=C2\C=C(c3ccccc3)N(CCc3ccccc3)C2=O)cc1OC`, for which the growth was 69% in the test on DU-145 prostate; 47.6% in the test with K-562 leukemia; 39.3% in the test with MALME-3M melanoma; 29.6% in the test on MDA-MB-231 breast; -3.29% (active) with RXF 393 renal; 55.2% in the test with SF-268 CNS. In addition, the growth in the test with SF-295 CNS is 26.8%; with SF-539 CNS, 42.1%; in the test with UACC-257 melanoma it was 69.3%; in the test with M14 melanoma, 51.5%; with HCT-15 colon, 60.9%; with HT29 colon it was 38.6%. In addition, the growth with SNB-75 CNS is -7.78% (active); in the test on SNB-19 CNS it was 43.3%; in the test on U251 CNS, 15.9%; in the test with PC-3 prostate, 54.4%; in the test with SK-MEL-5 melanoma, 38.5%; in the test on UACC-62 melanoma it was 54.5%. Further, the results for the growth in the test with LOX IMVI melanoma and with SK-MEL-28 melanoma were 2.28% (active) and 76.7%, respectively.

On to `COC(=O)/C(=C\c1ccc(OC)cc1)C(=O)N1c2ccccc2Sc2ccccc21`, for which the growth in the test on DU-145 prostate was 78.5%; in the test with K-562 leukemia it was 11.1%; in the test on MALME-3M melanoma it was 32.9%; in the test with MDA-MB-231 breast, 54.2%; with RXF 393 renal, 47.7%; with SF-268 CNS, 54.6%. Further, the growth with SF-295 CNS was 38.8%; in the test on SF-539 CNS it was 42.1%; in the test on UACC-257 melanoma, 65.4%; in the test with M14 melanoma, 23.3%; with HCT-15 colon it was 24%; with HT29 colon, 15.3%. The growth with SNB-75 CNS is 2.37% (active); in the test with SNB-19 CNS, 66.9%; with U251 CNS, 50.3%; with PC-3 prostate, 53%; with SK-MEL-5 melanoma it was 41.5%; in the test on UACC-62 melanoma, 19.5%. For the same molecule, the growth in the test on LOX IMVI melanoma was 50.6%; in the test with SK-MEL-28 melanoma, 50.9%.

Take `CN(C)c1ccc(/C=C/c2c(F)cccc2F)cc1`: the growth in the test with DU-145 prostate is 105%; in the test with K-562 leukemia, 115%; with MALME-3M melanoma, 90.1%; in the test on MDA-MB-231 breast, 110%; in the test on RXF 393 renal, 108%; with SF-268 CNS, 93.7%. Also, the growth in the test on SF-295 CNS is 96.6%; in the test on SF-539 CNS, 98.3%; with UACC-257 melanoma, 89%; in the test with M14 melanoma, 93.2%; in the test with HCT-15 colon, 98.6%; in the test with HT29 colon, 92.3%. The growth in the test on SNB-75 CNS was 88.4%; in the test with SNB-19 CNS, 105%; in the test on U251 CNS it was 89.9%; in the test with PC-3 prostate, 81.7%; with SK-MEL-5 melanoma, 94.9%; in the test with UACC-62 melanoma it was 97.9%. Moreover, the growth with LOX IMVI melanoma is 88.1%; in the test on SK-MEL-28 melanoma it was 109%.

For `CN(C)c1ccc(C#Cc2c(F)cccc2Cl)cc1`, the growth in the test with DU-145 prostate is 101%; in the test on K-562 leukemia, 95.5%; in the test with MALME-3M melanoma, 93.4%; in the test with MDA-MB-231 breast it was 66.2%; in the test on RXF 393 renal, 112%; in the test with SF-268 CNS, 87.7%. For the same molecule, the growth is 76.5% with SF-295 CNS; 94.6% with SF-539 CNS; 91.2% in the test on UACC-257 melanoma; 100% in the test on M14 melanoma; 78.4% with HCT-15 colon; 73.7% with HT29 colon. The growth in the test with SNB-75 CNS is 75%; in the test with SNB-19 CNS, 111%; in the test with U251 CNS, 89.1%; with PC-3 prostate, 70.5%; in the test on SK-MEL-5 melanoma it was 85.3%; in the test on UACC-62 melanoma, 87.6%. For the same molecule, the growth in the test with LOX IMVI melanoma was 81.3%; in the test with SK-MEL-28 melanoma it was 105%.

For the molecule `COc1cc(/C=C2\C=C(c3ccccc3)N(CCc3ccccc3)C2=O)cc(OC)c1OC`, the growth is 73.8% in the test on DU-145 prostate; 94.2% with K-562 leukemia; 50.1% in the test with MALME-3M melanoma; 5.9% (active) in the test on MDA-MB-231 breast; 72.3% with RXF 393 renal; 44.7% in the test on SF-268 CNS. For the same molecule, the growth with SF-295 CNS was 53.3%; in the test on SF-539 CNS, -17.2% (active); in the test with UACC-257 melanoma, 88.2%; in the test on M14 melanoma it was 73.6%; with HCT-15 colon, 94.1%; with HT29 colon it was 74.8%. For the same molecule, the growth in the test on SNB-75 CNS is -6.74% (active); with SNB-19 CNS, 65.4%; in the test with U251 CNS, 52.5%; in the test on PC-3 prostate, 76.2%; in the test with SK-MEL-5 melanoma it was 57.7%; in the test with UACC-62 melanoma, 56.1%. In addition, the figures for the growth in the test with LOX IMVI melanoma and with SK-MEL-28 melanoma were 58.2% and 84.1%, respectively.

Regarding `CCNCCNc1cc(-c2cccc(C(F)(F)F)c2)c(C#N)c2nc3ccccc3n12`, the growth in the test on DU-145 prostate is -74.9% (active); with K-562 leukemia, -65.8% (active); in the test on MALME-3M melanoma it was -77.3% (active); with MDA-MB-231 breast, -66.2% (active); in the test with RXF 393 renal, -85.6% (active); with SF-268 CNS, -73.8% (active). Moreover, the growth was -82.3% (active) in the test with SF-295 CNS; -88.7% (active) in the test with SF-539 CNS; -84.4% (active) in the test on UACC-257 melanoma; -89.3% (active) in the test on M14 melanoma; -91.4% (active) with HCT-15 colon; -82.5% (active) with HT29 colon. Also, the growth is -89.3% (active) with SNB-75 CNS; -20.3% (active) in the test with SNB-19 CNS; -88.7% (active) with U251 CNS; -59% (active) in the test with PC-3 prostate; -96.1% (active) in the test on SK-MEL-5 melanoma; -68.6% (active) in the test on UACC-62 melanoma. In addition, the growth with LOX IMVI melanoma is -85.7% (active); in the test with SK-MEL-28 melanoma, -81.9% (active).

Regarding `Cc1ccc(S(=O)(=O)N(CC[C@@H]2C[C@H]2c2cc3ccccc3o2)C(=O)NC2CCCCC2)cc1`, the growth is 107% with DU-145 prostate; 91.1% in the test with K-562 leukemia; 96.1% with MALME-3M melanoma; 90.1% in the test on MDA-MB-231 breast; 106% in the test with RXF 393 renal; 98.8% in the test on SF-268 CNS. Besides, the growth in the test with SF-295 CNS was 110%; in the test on SF-539 CNS, 95%; in the test on UACC-257 melanoma, 108%; in the test with M14 melanoma, 96.5%; with HCT-15 colon, 92.3%; with HT29 colon, 90.8%. The growth in the test with SNB-75 CNS is 102%; in the test on SNB-19 CNS it was 99.8%; in the test with U251 CNS, 100%; with PC-3 prostate, 95.6%; in the test on SK-MEL-5 melanoma it was 101%; with UACC-62 melanoma, 78.4%. For the same molecule, the values for the growth in the test on LOX IMVI melanoma and in the test with SK-MEL-28 melanoma were 90.5% and 95.7%, respectively.
